Measured values as given in PubChem BioAssay (EPA / NIEHS).
The source made the active and inactive calls. How the source made its calls: active means hit-call score of the fitted dose curve at least 0.9, where 1 is the maximum; inactive means score below 0.9.

Assay: ATG_ISRE_CIS: Attagene CIS-FACTORIAL HepG2 Assay for human Interferon Regulatory Factor 1 (IRF1) binding to an Interferon-Stimulated Response Element (ISRE) (AID 2282948)
Settings: HepG2 ISRE cis-reporter (Attagene), mRNA transcription readout; actives raise or lower the signal
Procedure: ATG_CIS is a cell-based, multiplexed-readout assay that uses HepG2, a human liver cell line, with measurements taken at 24 hours after chemical dosing in a 24-well plate.ATG_ISRE_CIS is one of 52 assay component(s) measured or calculated from the ATG_CIS assay. It is designed to make measurements of mRNA induction, a form of inducible reporter, as detected with fluorescence intensity signals by Reverse transcription polymerase chain reaction (RT-PCR) and Capillary electrophoresis technology.Data from the assay component ATG_ISRE_CIS was analyzed into 1 assay endpoint. This assay endpoint, ATG_ISRE_CIS, was analyzed with bidirectional fitting relative to DMSO as the negative control and baseline of activity. Using a type of inducible reporter, measures of mRNA for gain or loss-of-signal activity can be used to understand the reporter gene at the transcription factor-level as they relate to the gene IRF1. Furthermore, this assay endpoint can be referred to as a primary readout, because this assay has produced multiple assay endpoints where this one serves a reporter gene function. To generalize the intended target to other relatable targets, this assay endpoint is annotated to the dna binding intended target family, where the subfamily is interferon regulatory factors.
Human liver HepG2 cells are transiently transfected with multiple reporter transcription units (MRTUs) in 6-well plates using FuGene 6 reagent (Roche; 3 ml FuGene/1 mg DNA). The MRTU constructs are regulated by a cis-regulating element (promoter). […] A major difference between the CIS and TRANS system is that in CIS activities of endogenous TFs are measured, whereas the TRANS assay evaluates changes in activities of exogenous, chimeric NR-Gal4 proteins. […] At the end of 24 hour incubation, total RNA was isolated using TriZol reagent (Invitrogen). The isolated RNA is then reverse-transcribed using oligo(dT) primer and Mo-MLV reverse transcriptase (Invitrogen) with DNAse I (Ambion) treatment for 30 min. The one-tenth of the produced cDNA was amplified by PCR using Taq DNA polymerase (Invitrogen) and two reporter sequence-specific primers. The PCR products were fluorescently labeled by primer extension with 6-arboxyfluorescein (6-FAM) 5'-labeled reporter sequence-specific primer (2 min at 95 C, 20 s at 68 C and 10 min at 72 C) and these products were digested with 5U of HpaI (New England Biolabs) for 2h at 37 C. The fragments were purified using Qiaquick PCR columns (Qiagen), analyzed on an ABI 3130xL genetic analyzer (Applied Biosystems) with peak positions identified by using a set of X-rhodamine (ROX)-labeled MapMarker1000 molecular weight standards (BioVentures). The raw capillary electrophoresis data was processed using Attagraph software (Attagene).

SMILES	outcome	AC50
[Cu+]	inactive	
FC(F)(F)c1ccc(Cl)c(Cl)c1	inactive	
CN1CCc2cccc3c2[C@H]1Cc1ccc(O)c(O)c1-3		13.3 µM (active)
COC(=O)c1ccc(C(=O)OC)cc1	inactive	
CC(C)Cc1ccccc1	inactive	
CCCCCCCCCC(=O)OCC	inactive	
CC(=O)c1ccc(O)cc1	inactive	
O=C(O)C1=NN(c2ccc(S(=O)(=O)O)cc2)C(=O)C1	inactive	
CC/C(=C(\c1ccccc1)c1ccc(OCCN(C)C)cc1)c1ccccc1	inactive	
CC(=O)OC(C)(C)C	inactive	
COC(=O)C(C)Oc1ccc(Oc2ncc(C(F)(F)F)cc2Cl)cc1 (stereo not given)	inactive	
O=C(O)c1cccc(Cl)n1	inactive	
CN(C)c1ccc(C=O)cc1	inactive	
CN(C)CCC=C1c2ccccc2CCc2ccccc21		21.5 µM (active)
CCC(C)(C)c1cc(O)c(C(C)(C)CC)cc1O		20.2 µM (active)
c1ccc2scnc2c1	inactive	
C=CC(C)(CCC=C(C)C)OC(=O)CC (stereo not given)	inactive	
C=CCCCCCCCCC(=O)OCC	inactive	
NC(=O)NC(N)=O	inactive	
NCCN1CCNCC1	inactive	

SMILES	outcome	AC50
CC(C)(C)c1ccc(S)cc1	inactive	
CCCC(O)C(CC)CO (stereo not given)	inactive	
CCCCCCCCCCCCCCCCCC(=O)OCCCCCCCCCCCCCC(C)C	inactive	
CCOC(=O)COC(=O)c1ccccc1C(=O)OCC	inactive	
S=c1[nH][nH]c(=S)s1	inactive	
CCCO[Si](OCCC)(OCCC)OCCC	inactive	
COc1ccccc1NC(=O)CC(C)=O	inactive	
[O-]/[N+](=N\O)c1ccccc1	inactive	
CC1=CCC(C(C)(C)O)CC1 (stereo not given)	inactive	
C=CC(O)CCCCC (stereo not given)	inactive	
Cc1cc(N)n(-c2ccccc2)n1	inactive	
Cc1ccccc1S	inactive	
COc1ccc(C(C)=O)cc1	inactive	
C=C(C)C(=O)OCCN(C)C	inactive	
C=C(C)CCCC(C)CCO (stereo not given)	inactive	
C=C(C)C(=O)OCCOCCOC(=O)C(=C)C	inactive	
C1COCO1	inactive	
CC(C)=CC(=O)O	inactive	
CCCCCC#CC(=O)OC	inactive	
CC(C)(C)c1cc(CCC(=O)OCCSCCOC(=O)CCc2cc(C(C)(C)C)c(O)c(C(C)(C)C)c2)cc(C(C)(C)C)c1O	inactive	
